# Records with an inconclusive call do not appear. A number with no mark means an inactive call. Active and inactive are the calls of the source. Calls come from the whole dose curve; as a rule, active = well fitted inhibition curve with a large enough effect; inconclusive = small, poorly fitted or top-dose-only effect; inactive = flat fitted curve, though single readings scatter.
# Test system: Zika virus NS2B-NS3 protease
# Test: Primary screen GU AMC qHTS for Zika virus inhibitors (AID 1347154);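 note: 0% = no-inhibitor control and -100% = no-enzyme control; nearly all actives have a fitted effect of over 70% in size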
# Settings: Zika NS2B-NS3 unlinked protease, AMC fluorogenic substrate; series mostly up to 54.1 µM; activity change, negative = inhibition: at the top concentration
# Outline: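 Unlinked Zika NS2B hydrophilic domain–NS3 protease complex at 25 nM in 10 mM Tris-HCl pH 8.0, 0.01% Tween 20, with an AMC peptide substrate. Fluorescence change (340/450 nm) over 15 min at room temperature, normalized to controls, fitted to 4-parameter Hill.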
Compound,"activity change, negative = inhibition",Potency
C[C@H]1C(=O)O[C@@H]2CCN3CC=C(COC(=O)[C@](C)(O)[C@]1(C)O)[C@H]23,2.09%,–
COc1cc(N)c(Cl)cc1C(=O)NC1CN2CCC1CC2 (stereo not given),–,inactive
CCNc1nc(Cl)nc(NCC)n1,0.601%,–
c1ccc2nc(N3CCNCC3)ccc2c1,-15.1%,–
CC(C)(O)C(Cl)(Cl)Cl,3.78%,–
O=C1NCN(c2ccccc2)C12CCN(CCCOc1ccc(F)cc1)CC2,–,inactive
OC(O)C(Cl)(Cl)Cl,-0.414%,–
CC(C)NCC(O)c1ccc(N)c(C#N)c1 (stereo not given),–,inactive
CC[C@H]1C[C@@H]2C[C@H]3c4[nH]c5ccc(OC)cc5c4CCN(C2)[C@@H]13,-10.4% [at 104 µM],–
C[N+]1(C)[C@@H]2CC[C@H]1CC(OC(=O)C(CO)c1ccccc1)C2 (stereo not given in full),-3.26%,–
CC[C@]1(O)CC[C@H]2[C@@H]3CCC4=CCCC[C@@H]4[C@H]3CC[C@@]21C,0.0051%,–
CCN(CC)Cc1nccn1-c1ccc([N+](=O)[O-])cc1C(=O)c1ccccc1Cl,2.6%,–
Nc1ccc(N)cc1,-5.49%,–
CCOC(=O)C1(c2ccccc2)CCN(CCc2ccc(N)cc2)CC1,-8.32%,–
CNC(=O)Oc1cccc2ccccc12,-14.3%,–
CN1CCc2cc(Cl)c(O)cc2[C@H]2c3ccccc3CC[C@@H]21,–,inactive
CC(C)=C[C@@H]1[C@@H](C(=O)OCc2coc(Cc3ccccc3)c2)C1(C)C,-14.1%,–
CC(=O)OC1(c2ccccc2)CCN(CCc2ccccc2)CC1,-5.32% [at 104 µM],–
C=CCN1CC[C@]23CCCC[C@H]2[C@H]1Cc1ccc(O)cc13,-0.941%,–
C[C@]12Cc3nonc3C[C@@H]1CC[C@@H]1[C@@H]2CC[C@@]2(C)[C@H]1CC[C@]2(C)O,-5.33%,–

# Reference: PubChem BioAssay (NCATS)
